In PubChem BioAssay (NCI):
The panel holds about 79,000 compounds, 15% with a hit somewhere; the sample as a whole holds those more often. Values without a mark were called inactive. Activity calls are given as the source filed them. Rule as the data show it: active = growth inhibition above about 70%; inactive = the rest.

Tests used:
[1] = NCI Yeast Anticancer Drug Screen. Data for the rad50 strain (AID 155);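 also: 0% = growth of vehicle-only cultures of the same strain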; details: S. cerevisiae rad50 strain growth inhibition; at 50.0 µM; hits give high values
Outline: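 Relative growth inhibition (compound vs vehicle) was measured in yeast with a defined repair-gene alteration.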

[2] = NCI Yeast Anticancer Drug Screen. Data for the mec2-1 strain (AID 157); details: S. cerevisiae mec2-1 strain, at 50.0 µM, hits give high values
Outline: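 Mutant yeast (mec2-1) grown with compound; growth inhibition relative to vehicle control reported.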

[3] = NCI Yeast Anticancer Drug Screen. Data for the sgs1 mgt1 strain (AID 161);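 also: 0% = growth of cultures given vehicle only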; details: S. cerevisiae sgs1 mgt1 strain, at 50.0 µM, hits give high values
Outline: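 Growth of a repair-deficient yeast mutant was monitored after compound treatment and expressed as inhibition relative to vehicle-treated cultures.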

[4] = NCI Yeast Anticancer Drug Screen. Data for the cln2 rad14 strain (AID 165);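 also: 0% = growth equal to vehicle treated cultures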; details: S. cerevisiae cln2 rad14 strain, at 50.0 µM, hits give high values
Outline: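 Readout is yeast growth inhibition versus vehicle-treated controls, using a strain with cln2 and rad14 alterations exposed to compound.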

[5] = NCI Yeast Anticancer Drug Screen. Data for the bub3 strain (AID 167); details: S. cerevisiae bub3 mutant strain, at 50.0 µM, hits give high values
Outline: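 Screening used yeast with an engineered genetic alteration affecting cell cycle control. Compound-exposed cultures were compared with vehicle cultures, and reduced growth was taken as inhibition.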

[6] = NCI Yeast Anticancer Drug Screen. Data for the mlh1 rad18 strain (AID 175); details: S. cerevisiae mlh1 rad18 strain growth inhibition; at 50.0 µM; hits give high values
Outline: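 Genetically defined yeast (DNA repair-deficient) exposed to compounds; growth inhibition determined relative to vehicle.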

Structure (SMILES)	growth inhibition [1]	growth inhibition [2]	growth inhibition [3]	growth inhibition [4]	growth inhibition [5]	growth inhibition [6]
Nc1nc(CCl)nc(N2CCOCC2)n1	6.3%	1.65%	7.7%	20.4%	19.4%	-20.2%
CN(C)c1ccc([O-])cc1.CN(C)c1ccc([O-])cc1.CN(C)c1ccc([O-])cc1.CN(C)c1ccc([O-])cc1.[Ti+4]	26.9%	-19.4%	4.65%	19.3%	4.95%	-2.6%
O=C(O)c1ccc2c(c1)C(=O)c1c(c(O)c3ccccc3c1O)C2=O	9.25%	6.25%	9.6%	-11.7%	12.3%	-8.55%
CCN(CC)CCOC(NC(C)=O)(c1ccccc1)c1ccccc1	3.5%	-9.55%	9.85%	1.55%	14.8%	20%
O=c1[nH]c2cc([N+](=O)[O-])ccc2nc1/C=C(\O)c1ccc(Cl)cc1	-23.2%	-22.8%	-20.1%	-9.15%	-12.2%	-36.7%
CCN(CC)C(=O)CCC1CCCCC1	-35%	-18.9%	-11.9%	-39.3%	-14.1%	-23.5%
CCOc1ccnc2c(OC)c(C)c3nc4ccccc4nc3c12	7.6%	-13.2%	-4.65%	13.6%	-7.3%	91% (active)
O=C(O)CCCc1ccccc1[N+](=O)[O-]	-16.7%	-41.8%	-6.4%	-2.35%	-18.9%	-19.8%
C/C=C/C(C/C=C(\C)CO[Si](C)(C)C(C)(C)C)O[Si](C)(C)C(C)(C)C (stereo unspecified)	1.1%	-14.5%	-6.45%	-8.45%	4.9%	2.95%
Cc1cc(C)c(NC(=O)CC#N)cc1C	-5%	-12.6%	-17.4%	-51.4%	-1.35%	-6.6%
COC(=O)CCNC(=O)OCc1ccccc1	14.6%	30%	-16.7%	26.6%	-49.6%	-75%
Cc1cnc2[nH]c(-c3ccccc3)cc(=O)c2c1	-6.7%	-12.6%	-0.9%	-23.2%	-8.25%	-48.5%
O=C(/C(=C(/[O-])C(F)(F)F)[n+]1ccc2ccccc2c1)C(F)(F)F	-16.4%	-2.4%	-5.3%	-40.1%	-28.6%	-0.4%
COc1ccc(/C(C)=N/OC(=O)c2sc3ccccc3c2Cl)cc1CN1CCOCC1	-17.9%	-23.9%	-25.4%	-2.05%	-28.9%	-21.6%
O=C(c1ccc2c(c1)C(=O)OC2=O)c1ccc2c(c1)C(=O)OC2=O	-22.5%	-39.9%	-17.8%	6.1%	-27.8%	-29.7%
Cc1cnc2c(N)nc(-c3ccccc3)nc2n1	8.55%	-2.1%	-6.9%	-39.4%	-5.15%	-0.45%
COc1ccc(COC(=O)Nc2ccccc2Cl)cc1	5.85%	-9.45%	-4.9%	-6.9%	17%	-6.35%
O=C1CCC(=O)N1c1ccc([I+]c2ccc(N3C(=O)CCC3=O)cc2)cc1	32.5%	6.65%	12.7%	15.1%	-0.8%	14.4%
c1ccc(-c2nc3ccccc3nc2-c2ccc(Cc3ccc(-c4nc5ccccc5nc4-c4ccccc4)cc3)cc2)cc1	39.5%	19.1%	15.4%	21.2%	-6.5%	25.1%
CC(=O)c1cccc(NC(=O)Nc2cccc(C)n2)c1	-9.55%	32.8%	11.9%	-24.6%	8.55%	12.6%
O=C1C2C3C=CC(CC3)C2C(=O)C2C3C=CC(C3)C12 (stereo unspecified)	1.15%	24.1%	26.9%	-14.8%	-1.45%	32.3%

Structure (SMILES)	growth inhibition [1]	growth inhibition [2]	growth inhibition [3]	growth inhibition [4]	growth inhibition [5]	growth inhibition [6]
CCOC(=O)CC(c1ccc2c(c1)OCO2)c1cc(OC)c(OC)c(OC)c1 (stereo unspecified)	-7.65%	24.9%	-3%	0.45%	29.1%	3.2%
CCN(CC)C1CCC(C2c3cc4c(cc3OC(N3CCOCC3)C2C)OCO4)CC1 (stereo unspecified)	-11.1%	-18.4%	-22.8%	-63%	7.95%	-22.4%
CCN(CC)C(=S)Nc1ccc(-c2cc3ccc(O)cc3oc2=O)cc1	-6.95%	11.6%	-5.45%	32.9%	18.2%	6.15%
CC1CN=C(Nc2ccc(S(N)(=O)=O)cc2)S1 (stereo unspecified)	-21.2%	-18.6%	-58.1%	-11.4%	-2.25%	-43%
N#CCCC(=O)c1ccc[nH]1	6.6%	10.8%	2.2%	5.8%	1.3%	8.4%
COC(OC)c1cc(C(=O)O)c2ccccc2n1	-9.45%	-31.2%	-9.85%	-4.6%	-22.2%	-6.6%
COc1ccc(Nc2nc3cc(C(F)(F)F)ccc3nc2-c2ccccc2)cc1OC	2.05%	2.65%	-48.2%	-4.85%	-12.4%	-24.4%
CCCCCCNC(=O)CCC(NC(=O)c1ccc(N(C)Cc2cnc3nc(N)nc(N)c3n2)cc1)C(=O)NCCCCCC (stereo unspecified)	18.2%	17.1%	19.1%	19.9%	25.4%	28.2%
O=C1c2ccccc2-c2nc(-c3ccncc3)cc3c2c1nc1ccccc13	25.6%	18.4%	27.2%	11.1%	14.1%	34.4%
CC(C)CC1CC(=O)C(=O)C(CC(C)C)C1 (stereo unspecified)	8.25%	0.5%	3.45%	-17.5%	3.95%	-1.05%
CC(=O)[C@@]1(O)CC[C@H]2[C@@H]3C[C@H](C)C4=CC(=O)C=C[C@]4(C)[C@@]3(F)[C@@H](O)C[C@@]21C	-24.1%	9.65%	-11.1%	-33%	-4.5%	-22.1%
COc1cc(C2SCCCCCCCCCCSC(c3ccc(O)c(OC)c3)SCCCCCCCCCCS2)ccc1O (stereo unspecified)	-24.6%	-24.8%	-29.2%	-18.9%	-30.2%	-6.9%
O=C1C2(CCCC13N=NCC3c1ccccc1)N=NCC2c1ccccc1 (stereo unspecified)	28.9%	-19.1%	-0.95%	-4.9%	0.85%	38.5%
COc1cccc2c1CCC(=O)C2C (stereo unspecified)	35.1%	-0.9%	14.3%	-5.45%	13.6%	22.9%
COc1cc(C2C(C(=O)NCc3ccccc3)=C(C)NC(C)=C2C(=O)NCc2ccccc2)ccc1O	-27.1%	-11.1%	-23.9%	-3.9%	-7%	-21.2%
C[C@@H]1C[C@H](C)OC(CO)O1 (stereo partly specified) (tested in a mixture with another compound)	13.4%	-1.3%	0.25%	12.2%	-12.6%	19.3%
CCCC(=O)NC(Nc1cc(C)ccn1)(C(=O)OCC)C(F)(F)F (stereo unspecified)	-4.85%	8.5%	9.1%	7.4%	15.8%	-31.9%
CCCCC(=O)CCC(=O)O	9.7%	11.6%	4.95%	13.8%	9.7%	12.7%
CCOC(=O)/C(C#N)=C(\CC)c1ccccc1	-8.5%	-8.85%	-3.85%	-0.15%	-8.85%	-21.5%
N#Cc1ccc(CC(O)(c2ccccc2)c2ccccc2)cc1	4.6%	-1.25%	-1.3%	-12.6%	3.25%	-9.7%
